Rows were chosen to be rich in hits. Some 2.5% of all compounds tested hit in one or more screens of this group.
KLF5 inhibitor = inhibitors of KLF5 expression. inhibition, % at 5 µM. AID 1700. hit rate 0.23% among 290,000. DLD-1 KLF5 promoter-luciferase reporter, luminescence;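 active = inhibition above a per-plate limit of that plate's mean compound inhibition plus 3 SD, cut at about 60% in these data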;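 note: higher means less KLF5 promoter-driven luciferase light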
697 NFkB inh = inhibitors of the PMA/ionomycin-induced NF-kB reporter in 697 B cells; hit rate 0.33% among 330,000; AID 435022; 697 B-cell NF-kB luciferase reporter, 16 h; inhibition, % at 4 µM; in the data active = inhibition above about 35%
Jurkat NFkB inh = lowers PMA/ionomycin-induced NF-kB signal in Jurkat cells; PMA/ionomycin-induced NF-kB luciferase reporter, luminescence; inhibition, % at 4 µM; hit rate 0.53% among 330,000; in the data active = inhibition above about 50%
ANO1 activ = mouse TMEM16A channel activation, primary screen | hit rate 0.3% among 340,000 | B-score at 10 µM | Q8BHY3 | HEK293 TMEM16A/YFP-H148Q/I152L, iodide quench fluorescence; hits give low values;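 active = fluorescence-ratio B-score plate-corrected deviation score at least 3 library SD below zero, with starting fluorescence score within 5 deviations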;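 note: channel opened by trigger with iodide after compound preincubation; score built on the fluorescence ratio of max minus min over baseline; more negative score means more quench and so TMEM16A activation or potentiation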
TMEM16A inh = mouse TMEM16A channel inhibition, primary screen | Q8BHY3 | HEK293 TMEM16A/YFP iodide influx fluorescence, ionomycin | normalized B-score (activity score, 25-100; higher = stronger inhibition) at 10 µM | hit rate 1.2% among 310,000 | AID 588511;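 active = ratio plate-corrected score three or more library SD toward inhibition, starting fluorescence score within five deviations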;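 note: score derived from kinetic fluorescence span divided by baseline fluorescence per well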
aSyn 5UTR inh = 5' untranslated region of α-synuclein, MLPCN primary screen; alpha-synuclein 5'UTR reporter, inhibitor activity; inhibition, % (tested at 7.5 µM); hit rate 0.82% among 300,000; AID 1813; in the data active = inhibition above about 60%;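 note: H4 neuroglioblastoma cells stably carrying SNCA 5'UTR luciferase fusion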
TMEM16A reconf = TMEM16A (mouse) chloride channel inhibition, re-confirmation | shares compounds with TMEM16A inh | inhibition, % at 10 µM | AID 652189 | HEK293 TMEM16A/YFP-H148Q, iodide quench fluorescence; ionomycin added to raise cell calcium | hit rate 39% among 2,300;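 active = mean duplicate percent inhibition, scaled so buffer wells are 0 and the reference blocker 100, over three buffer SD above buffer mean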
HEK293 Ca mobil = alters calcium mobilization in TMEM16A HEK293 cells, counter-screen; shares compounds with TMEM16A inh; TMEM16A/YFP HEK293, Fluo4 calcium mobilization; calcium response (% of ionomycin), % at 10 µM; hit rate 2% among 2,300; AID 652231;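 active = duplicate-averaged calcium signal over 20% of the ionomycin maximum, relative to buffer baseline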;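 note: each well's signal is peak minus trough fluorescence divided by its pre-addition baseline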
YFP-HEK293 quench = counter-screen for TMEM16A inhibitors: effect in parental YFP-HEK293 cells; shares compounds with TMEM16A inh; iodide YFP quench, ionomycin; YFP ratio F(max-min)/F0 at 10 µM; 2,300 tested, under 10 active; AID 652233;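 active = yellow fluorescent protein signal ratio exceeding the buffer control mean by over 5 SD of those controls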;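 note: ratio is mean of duplicate wells from kinetic YFP trace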
ClC-1 inh = rat ClC-1 inhibition, TMEM16A specificity screen; CHO ClC-1-YFP, iodide influx fluorescence quench; iodide control reads 0, buffer control 100; ratio percent, % at 10 µM; 2,300 tested, under 10 active; shares compounds with TMEM16A inh;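 active = duplicate-mean ratio percent above the mean of iodide-only control wells, which defines zero, plus 5 of their SD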;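 note: higher percent means stronger block of ClC-1 iodide influx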
Target sequence (P35524 whole entry, looked up): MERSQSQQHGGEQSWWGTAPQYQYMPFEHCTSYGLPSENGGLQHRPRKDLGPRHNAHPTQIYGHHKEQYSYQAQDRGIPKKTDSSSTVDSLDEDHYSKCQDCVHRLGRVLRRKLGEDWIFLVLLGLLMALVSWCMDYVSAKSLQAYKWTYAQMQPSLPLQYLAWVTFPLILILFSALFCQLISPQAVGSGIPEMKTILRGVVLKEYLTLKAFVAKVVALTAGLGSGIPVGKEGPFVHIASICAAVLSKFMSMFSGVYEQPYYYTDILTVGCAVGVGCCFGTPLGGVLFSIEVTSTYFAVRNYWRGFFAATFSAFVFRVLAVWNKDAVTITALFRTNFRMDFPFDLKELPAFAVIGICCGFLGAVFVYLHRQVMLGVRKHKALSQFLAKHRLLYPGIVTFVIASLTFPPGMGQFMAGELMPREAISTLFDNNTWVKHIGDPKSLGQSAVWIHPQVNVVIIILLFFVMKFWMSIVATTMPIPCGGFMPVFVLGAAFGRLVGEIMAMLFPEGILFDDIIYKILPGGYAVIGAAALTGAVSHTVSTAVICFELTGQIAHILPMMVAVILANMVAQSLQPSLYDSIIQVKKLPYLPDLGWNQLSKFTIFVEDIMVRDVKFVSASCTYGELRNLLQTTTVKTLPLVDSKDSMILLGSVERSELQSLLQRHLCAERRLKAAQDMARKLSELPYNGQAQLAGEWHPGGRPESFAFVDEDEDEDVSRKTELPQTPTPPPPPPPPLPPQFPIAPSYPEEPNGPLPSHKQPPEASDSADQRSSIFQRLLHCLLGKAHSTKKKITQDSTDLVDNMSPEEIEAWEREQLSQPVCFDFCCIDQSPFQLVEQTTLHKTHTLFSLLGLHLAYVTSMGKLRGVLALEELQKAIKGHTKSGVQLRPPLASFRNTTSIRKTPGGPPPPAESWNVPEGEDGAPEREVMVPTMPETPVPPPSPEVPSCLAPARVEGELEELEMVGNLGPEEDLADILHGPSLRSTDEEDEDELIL
Large screens that a line does not name were inactive (follow-up assays come after a bar, where shown).

CCCSc1nc(C)cc(C)c1S(=O)(=O)c1ccccc1C	TMEM16A inh 100 | TMEM16A reconf inactive | HEK293 Ca mobil inactive | YFP-HEK293 quench inactive | ClC-1 inh inactive
Cc1ccc(Sc2ncccc2COC(=O)Nc2ccccc2)cc1	TMEM16A inh 100 | TMEM16A reconf inactive | HEK293 Ca mobil inactive | YFP-HEK293 quench inactive | ClC-1 inh inactive
O=C(c1ccccc1)c1ccc(OCC(O)CN2CCN(Cc3ccccc3)CC2)cc1 (configuration not stated)	TMEM16A inh 100 | TMEM16A reconf inactive | HEK293 Ca mobil inactive | YFP-HEK293 quench inactive | ClC-1 inh inactive
CC(=O)Nc1cccc(NC(=O)CN2c3cccc4cccc(c34)S2(=O)=O)c1	none (no result: KLF5 inhibitor, TMEM16A inh, aSyn 5UTR inh)
CC(=O)c1cccc(S(=O)(=O)N2CCN(CCOc3ccccc3)CC2)c1	none (no result: KLF5 inhibitor, TMEM16A inh, aSyn 5UTR inh)
COC(=O)c1sccc1NC(=O)CC1C(=O)NCCN1C(=O)c1ccc(C)c(C)c1 (configuration not stated)	none
COc1ccc(CCNC(=O)c2ccc3c(c2)OCCO3)cc1	none
Cc1ccc(C)c(OCC(=O)NCCNC(=O)COc2cc(C)ccc2C)c1	TMEM16A inh 100 | TMEM16A reconf inactive | HEK293 Ca mobil inactive | YFP-HEK293 quench inactive | ClC-1 inh inactive
O=C(NC1CCCC1)c1sc(=S)n2c1[nH]c(=O)c1ccccc12	none
CCOC(=O)c1sc2nccc(N(C)C)c2c1N=CNOCc1c(F)cccc1Cl	TMEM16A inh 100 | TMEM16A reconf inactive | HEK293 Ca mobil inactive | YFP-HEK293 quench inactive | ClC-1 inh inactive
Cc1ccc(C(=O)N2CCN(c3ccccn3)CC2)cc1Cl	none
CCOC(=O)c1csc(Nc2nc3ccc(F)cc3s2)n1	TMEM16A inh 100 | TMEM16A reconf inactive | HEK293 Ca mobil inactive | YFP-HEK293 quench inactive | ClC-1 inh inactive
Cc1nnc(NC(=O)CSc2nc(C(C)C)nc3ccccc23)s1	none
OCCN1CCN(CC(O)COc2ccc(Cl)cc2)CC1 (configuration not stated)	none
O=C(Nc1nonc1-c1ccc(F)cc1)c1ccco1	none
CCc1ccc([C@@H]2CC=C(C(=O)O)[C@H](c3ccc(F)cc3)N2S(=O)(=O)c2ccc(C)cc2)cc1	TMEM16A inh 100 (no result: KLF5 inhibitor, aSyn 5UTR inh) | TMEM16A reconf inactive | HEK293 Ca mobil inactive | YFP-HEK293 quench inactive | ClC-1 inh inactive
Cc1ccccc1-c1cc(-c2ccccc2O)n[nH]1	TMEM16A inh 25 | TMEM16A reconf inactive | HEK293 Ca mobil inactive | YFP-HEK293 quench inactive | ClC-1 inh inactive
CN=c1scc(C)n1/N=C/c1ccc(O)cc1	none (no result: aSyn 5UTR inh)
CCn1c2ccccc2c2c3ncc4cccn4c3ccc21	none
Cc1[nH]c(N=Nc2ccccc2)nc1N=Nc1ccccc1	TMEM16A inh 100, aSyn 5UTR inh 63 | TMEM16A reconf inactive | HEK293 Ca mobil inactive | YFP-HEK293 quench inactive | ClC-1 inh inactive
COc1cccc(NC(=O)CN(C)C(=O)CCNS(=O)(=O)c2ccc(C)cc2)c1	none (no result: KLF5 inhibitor, TMEM16A inh, aSyn 5UTR inh)
O=C(C=P(c1ccccc1)(c1ccccc1)c1ccccc1)c1ccccc1-c1ccccc1C(=O)C=P(c1ccccc1)(c1ccccc1)c1ccccc1	none (no result: KLF5 inhibitor, 697 NFkB inh, Jurkat NFkB inh, TMEM16A inh, aSyn 5UTR inh)
Cc1ccc(C(=O)N(Cc2nc3ccccc3c(=O)[nH]2)C2CCCC2)cc1	TMEM16A inh 100 | TMEM16A reconf inactive | HEK293 Ca mobil inactive | YFP-HEK293 quench inactive | ClC-1 inh inactive
COc1ccc(N2CCN(C(=O)c3ccc(C)c(Cl)c3)CC2)cc1	TMEM16A inh 25 | TMEM16A reconf inactive | HEK293 Ca mobil inactive | YFP-HEK293 quench inactive | ClC-1 inh inactive
CCCn1nnc(NC(=O)COc2ccc(C3CCCCC3)cc2)n1	TMEM16A inh 100 | TMEM16A reconf 44% | HEK293 Ca mobil inactive | YFP-HEK293 quench inactive | ClC-1 inh inactive
CCOc1cc(N2CCOCC2)c(OCC)cc1NC(=O)CN1C(=O)N(C)C2(CCCCC2)C1=O	none (no result: KLF5 inhibitor, TMEM16A inh, aSyn 5UTR inh)
O=C(NC(NC(=S)Nc1ccc(Cl)c(Cl)c1)C(Cl)(Cl)Cl)c1ccco1 (configuration not stated)	TMEM16A inh 100 | TMEM16A reconf 36% | HEK293 Ca mobil inactive | YFP-HEK293 quench inactive | ClC-1 inh inactive
Cn1c(CNS(=O)(=O)c2ccc(F)cc2)n[nH]c1=S	TMEM16A inh 100 | TMEM16A reconf inactive | HEK293 Ca mobil inactive | YFP-HEK293 quench inactive | ClC-1 inh inactive
COC(=O)c1ccccc1NC(=O)CN(CCc1ccccc1)S(C)(=O)=O	none
COc1ccc(C2SCC(=O)N2CCCN(C)C)cc1 (configuration not stated)	TMEM16A inh 25 | TMEM16A reconf inactive | HEK293 Ca mobil inactive | YFP-HEK293 quench inactive | ClC-1 inh inactive
Cc1cc(C(=O)N2CCN(C(=O)C3CCCO3)CC2)no1 (configuration not stated)	TMEM16A inh 100 | TMEM16A reconf 20% | HEK293 Ca mobil inactive | YFP-HEK293 quench inactive | ClC-1 inh inactive
COc1ccc2c(c1OC)C(=O)N1C2SC[C@H]1C(=O)NC1CCCC1 (some centres not stated)	none
CCN(CC)C(=O)COc1ccc2oc(C)c(C(=O)OC(C)C)c2c1	none | TMEM16A reconf inactive | HEK293 Ca mobil inactive | YFP-HEK293 quench inactive | ClC-1 inh inactive
CN(C)CCN1CCc2ccccc21	none
O=S(=O)(NC1CC(NS(=O)(=O)OCC(Cl)(Cl)Cl)C2CCCCC12)OCC(Cl)(Cl)Cl (configuration not stated)	TMEM16A inh 25 | TMEM16A reconf inactive | HEK293 Ca mobil inactive | YFP-HEK293 quench inactive | ClC-1 inh inactive
COc1ccc(S(=O)(=O)Nc2cccc(S(=O)(=O)N(C)C)c2)cc1[N+](=O)[O-]	none (no result: KLF5 inhibitor, 697 NFkB inh, Jurkat NFkB inh, TMEM16A inh, aSyn 5UTR inh)
COC(=O)C(Cc1ccc(OC(=O)c2ccccc2Cl)cc1)N1Cc2ccccc2C1=O (configuration not stated)	TMEM16A inh 100 | TMEM16A reconf inactive | HEK293 Ca mobil inactive | YFP-HEK293 quench inactive | ClC-1 inh inactive
CN(CCOc1ccccc1)CC(=O)Nc1ccc([N+](=O)[O-])cc1Cl	TMEM16A inh 25 | TMEM16A reconf 19% | HEK293 Ca mobil inactive | YFP-HEK293 quench inactive | ClC-1 inh inactive
